Reference: the supplement of paper PMC9694430

Key:
Test in all cases: thermal shift delta Tm vs DMSO control; higher = stronger stabilization (binding)
Settings in all cases: 12.5 µM; protein concentration 2 µM
LOC_OS04G57630-cb004 = system: LOC_OS04G57630-cb004
Outline: (§1)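 Rice kinase domain constructs were expressed in E. coli, purified, and tested by differential scanning fluorimetry with compound added in DMSO. Each well of a 96-well plate held 19.5 μl of 2 μM kinase in 100 mM potassium phosphate pH 7.5, 150 mM NaCl, 10% glycerol and 5 × SYPRO Orange, and fluorescence was read from 25°C to 95°C at 0.05°C/s. The melting temperature shift is the mean of triplicates, taken against protein with DMSO alone after Boltzmann fitting.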

LOC_OS05G07850-cb002 = system: LOC_OS05G07850-cb002
Outline: as §1

LOC_OS05G16824-cb004 = system: LOC_OS05G16824-cb004
Outline: as §1

LOC_OS05G28520-cb001 = system: LOC_OS05G28520-cb001
Outline: as §1

LOC_OS05G30820-cb001 = system: LOC_OS05G30820-cb001
Outline: as §1

LOC_OS05G43570-cb004 = system: LOC_OS05G43570-cb004
Outline: as §1

LOC_OS06G16330-cb003 = system: LOC_OS06G16330-cb003
Outline: as §1

LOC_OS06G22820-cb001 = system: T1, LOC_OS06G22820-cb001
T1 sequence (whole entry): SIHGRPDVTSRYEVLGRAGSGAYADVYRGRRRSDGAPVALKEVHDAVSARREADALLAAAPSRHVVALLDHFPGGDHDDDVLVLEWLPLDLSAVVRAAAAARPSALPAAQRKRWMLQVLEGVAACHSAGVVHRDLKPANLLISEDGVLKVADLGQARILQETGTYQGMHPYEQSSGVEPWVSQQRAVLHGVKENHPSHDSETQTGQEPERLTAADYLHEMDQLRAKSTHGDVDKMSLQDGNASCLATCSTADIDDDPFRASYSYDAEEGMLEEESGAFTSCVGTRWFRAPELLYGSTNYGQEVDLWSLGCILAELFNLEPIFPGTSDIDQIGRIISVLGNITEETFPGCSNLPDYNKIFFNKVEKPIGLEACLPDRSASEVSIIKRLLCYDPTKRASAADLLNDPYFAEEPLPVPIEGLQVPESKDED
Outline: as §1

LOC_OS07G06570-cb004 = system: LOC_OS07G06570-cb004
Outline: as §1

LOC_OS07G07230-cb001 = system: LOC_OS07G07230-cb001
Outline: as §1

Sequence of LOC_OS06G16330-cb003 (as listed by the source): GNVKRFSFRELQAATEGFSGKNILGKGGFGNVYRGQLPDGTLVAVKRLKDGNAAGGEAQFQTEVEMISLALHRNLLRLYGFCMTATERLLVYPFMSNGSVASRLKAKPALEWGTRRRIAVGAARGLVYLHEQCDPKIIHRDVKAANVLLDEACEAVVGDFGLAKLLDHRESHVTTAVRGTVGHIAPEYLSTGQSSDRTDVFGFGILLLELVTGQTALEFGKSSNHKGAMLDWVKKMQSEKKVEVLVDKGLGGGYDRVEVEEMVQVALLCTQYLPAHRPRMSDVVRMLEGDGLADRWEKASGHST

Row | SMILES | thermal shift delta Tm (LOC_OS04G57630-cb004) | thermal shift delta Tm (LOC_OS05G07850-cb002) | thermal shift delta Tm (LOC_OS05G16824-cb004) | thermal shift delta Tm (LOC_OS05G28520-cb001) | thermal shift delta Tm (LOC_OS05G30820-cb001) | thermal shift delta Tm (LOC_OS05G43570-cb004) | thermal shift delta Tm (LOC_OS06G16330-cb003) | thermal shift delta Tm (LOC_OS06G22820-cb001) | thermal shift delta Tm (LOC_OS07G06570-cb004) | thermal shift delta Tm (LOC_OS07G07230-cb001)
1 | COc1cc(Nc2ncc(F)c(Nc3ccc4c(n3)N(COP(=O)(O)O)C(=O)C(C)(C)O4)n2)cc(OC)c1OC [R788 (Fostamatinib) Disodium] | 0.34 °C | 7.08 °C | 6.19 °C | 0.86 °C | 1.5 °C | 0.56 °C | 6.28 °C | 0.9 °C | 1.71 °C | 0.59 °C
2 | COc1cc(F)c(F)c(Nc2ccc(I)cc2F)c1NS(=O)(=O)C1(C[C@H](O)CO)CC1 [Refametinib (RDEA119, Bay 86-9766)] | 0.29 °C | 0.16 °C | -0.08 °C | 1.02 °C | 0.34 °C | 0.4 °C | 0.11 °C | 1.27 °C | 0.72 °C | 0.01 °C
3 | N#CC1(c2ccc(NC(=O)c3cccnc3NCc3ccncc3)cc2)CCCC1 [Apatinib] | 0.34 °C | 0.8 °C | -5.15 °C | 0.2 °C | 0.66 °C | 0.51 °C | -0.32 °C | 0.38 °C | 1.2 °C | 0.05 °C
4 | COc1cc2ncnc(Nc3cccc(Cl)c3)c2cc1OC [AG-1478 (Tyrphostin AG-1478)] | 0.54 °C | 10.9 °C | 0.02 °C | 0.3 °C | 0.62 °C | 0.52 °C | 5.45 °C | 0.8 °C | 0.35 °C | 0.01 °C
5 | Cc1c(C(=O)N2CCOc3ccc(-c4ccc(N)nc4)cc3C2)ccc(S(C)(=O)=O)c1F | 0.14 °C | 0.91 °C | -4.24 °C | 0.33 °C | 0.36 °C | 0.13 °C | 1.82 °C | 0.73 °C | 0.94 °C | 0.23 °C
6 | CN1CCN(Cc2ccc(-c3cnc4[nH]cc(-c5ccc6[nH]ccc6c5)c4c3)cc2)CC1 | 11.1 °C | 15.3 °C | 11.2 °C | 2.09 °C | 1.88 °C | 1.74 °C | 13.7 °C | 0.7 °C | 1.92 °C | 0.61 °C
7 | N#Cc1c(O)c2c(-c3ccc(-c4ccccc4O)cc3)csc2[nH]c1=O | 0.93 °C | 0.59 °C | -0.44 °C | 1.06 °C | 0.78 °C | 1.18 °C | 1.03 °C | 0.91 °C | 1.2 °C | 0.19 °C
8 | Cc1ccc(F)c(NC(=O)Nc2ccc(-c3cccc4[nH]nc(N)c34)cc2)c1 [Linifanib (ABT-869)] | 0.74 °C | 4.63 °C | 1.86 °C | 0.75 °C | 0.85 °C | 0.9 °C | 3.55 °C | 0.6 °C | 0.72 °C | 0.93 °C
9 | CCN(CC)CCCCNc1ncc2cc(-c3cc(OC)cc(OC)c3)c(NC(=O)NC(C)(C)C)nc2n1 | -0.1 °C | -0.15 °C | -2.16 °C | 0.72 °C | 0.45 °C | 0.68 °C | -0.04 °C | 0.57 °C | 1.02 °C | 0.36 °C
10 | O=C(Nc1c[nH]nc1-c1nc2ccc(CN3CCOCC3)cc2[nH]1)NC1CC1 | 3.7 °C | 14.2 °C | 14.9 °C | 0.46 °C | 4.77 °C | 1.2 °C | 10.7 °C | 0.86 °C | 0.71 °C | 0.15 °C
11 | CCN1CCN(Cc2ccc(Nc3ncc(F)c(-c4cc(F)c5nc(C)n(C(C)C)c5c4)n3)nc2)CC1 | 1.35 °C | 12.6 °C | 3.33 °C | 0.73 °C | 0.2 °C | 0.41 °C | 6.17 °C | 0.41 °C | 1.14 °C | 0.37 °C
12 | COc1ccc(CCNCc2ccc(OCc3ccc(Cl)nc3)c(OC)c2)cc1OC | 0.32 °C | -0.86 °C | -5.08 °C | 0.09 °C | 0.33 °C | -0.15 °C | -0.05 °C | 0.26 °C | 0.85 °C | 0.59 °C
13 | COc1nccnc1NS(=O)(=O)c1ccc(NC(=O)/C=C/c2ccc([N+](=O)[O-])s2)cc1 [Necrosulfonamide] | -0.33 °C | -1.15 °C | -2.3 °C | -0.14 °C | 0.41 °C | 0.39 °C | -0.03 °C | 0.79 °C | 0.22 °C | 0.63 °C
14 | CCOc1cc(N2CCC(O)CC2)ccc1Nc1ncc2c(n1)N(C)c1ccccc1C(=O)N2C | -0.09 °C | 1.85 °C | -1.07 °C | 0.32 °C | 0.48 °C | 0.23 °C | 0.05 °C | 0.49 °C | 1.48 °C | 0.47 °C
15 | Nc1ncnc2c1c(-c1cnc3[nH]ccc3c1)nn2C1CCCC1 | 0.91 °C | 4.79 °C | 1.22 °C | 0.54 °C | 0.76 °C | 1.19 °C | 3.18 °C | 0.34 °C | 0.72 °C | 0.21 °C
16 | CN1CCN(c2ccc3nc(-c4c(N)c5c(F)cccc5[nH]c4=O)[nH]c3c2)CC1 [Dovitinib (TKI258) Lactate] | 4.11 °C | 8.85 °C | 14.8 °C | 1.89 °C | 1.87 °C | 0.71 °C | 8.12 °C | 0.62 °C | 1.96 °C | 0.72 °C
17 | CNc1nc(-c2ccc3c(N)n[nH]c3c2)cc(N2C[C@@H](C(=O)NC3CCCCC3)CC[C@H]2C)n1 | 0.37 °C | 2.19 °C | -1.52 °C | 0.81 °C | 0.31 °C | 0.65 °C | 0.1 °C | 0.79 °C | 1.92 °C | 0.33 °C
18 | CC(C)NC[C@@H](C(=O)N1CCN(c2ncnc3c2[C@H](C)C[C@H]3O)CC1)c1ccc(Cl)cc1 [Ipatasertib (GDC-0068)] | -0.05 °C | 0.18 °C | -3.22 °C | 0.5 °C | 0.46 °C | 0.17 °C | -0.53 °C | 0.38 °C | 1.25 °C | 0.21 °C
19 | CCN(CC)CCCC(C)Nc1ccnc2cc(Cl)ccc12 (stereo not given) [Chloroquine Phosphate] | 0.53 °C | 0.78 °C | -0.51 °C | 0.02 °C | 0.51 °C | 0.55 °C | -3.04 °C | 0.22 °C | 0.72 °C | 0.52 °C
20 | C[C@H](Nc1ncnc2[nH]cnc12)c1cc2ccc(F)cc2nc1-c1ccccn1 | 0.18 °C | 0.48 °C | 0.99 °C | 0.62 °C | 0.48 °C | 0.58 °C | 0.43 °C | 0.53 °C | 0.76 °C | 0.2 °C
21 | Cc1cc(Nc2cc(N3CCN(C)CC3)nc(Sc3ccc(NC(=O)C4CC4)cc3)n2)n[nH]1 [Tozasertib (VX-680, MK-0457)] | 5.53 °C | 8.32 °C | 15.4 °C | 2.06 °C | 0.66 °C | 0.98 °C | 5.98 °C | 0.83 °C | 0.91 °C | 0.6 °C
